About 83,000 compounds went through this panel and 20% of them were active in at least one assay; those are over-represented in the sample as a whole.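 Note: values are percent growth. 100 is the growth of untreated cells, values between 100 and 0 indicate rising inhibition; between -100 and 0 indicates cell death.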 A number with no mark means an inactive call. Calls of active or inactive are those of the source. Rule for the calls: active = growth percent below 10; inactive = the rest.
Test system: OVCAR-3 ovarian
Experiment: NCI-60 one-dose screen, 48 h (100 = growth as untreated, 0 = no growth, -100 = all killed)
Conditions: 10 µM unless noted

Row | Structure (SMILES) | growth
1 | CCOC(=O)C(=O)CC(=O)N1C(=S)NC(=O)C1CC(C)C (stereo not given) | 112%
2 | COC(=O)C(Cc1ccccc1)Nc1nc(NC(Cc2ccccc2)C(=O)OC)nc(N2CCOCC2)n1 (stereo not given) | 111%
3 | COc1c(N2CC3CCCNC3C2)c(F)cc2c(=O)c(C(=O)N/N=C/c3ccc(F)cc3)cn(C3CC3)c12 (stereo not given) | 92.9%
4 | CC(=O)C1=C(C)NC(NNC(N)=S)=NC1c1ccccc1 (stereo not given) | 111%
5 | Cn1cc(-c2nnc(N)nc2-c2c[nH]c3ccc(F)cc23)c2cc(F)ccc21 | 78.6%
6 | Oc1[nH]c2ccccc2c1Nn1c(N=N/C=c2/ccc3c(c2)C=NN=3)n[nH]c1=S | 96.8%
7 | Cc1ccc2c(c1)C13C(=C2Br)CCCN1C(=O)c1ccccc13 (stereo not given) | 94.8%
8 | CCO/C=N/C1=C(C#N)C(c2ccc(Cl)cc2)c2sc3c(CC)cccc3c2O1 (stereo not given) | -20.5% (active)
9 | C=C(C=O)[C@@H]1CC[C@]2(COC(C)=O)CC[C@]3(C)C(CC[C@@H]4[C@@]5(C)CC[C@H](OC(C)=O)C(C)(C)[C@@H]5CC[C@]43C)[C@@H]12 (stereo not given in full) | -71.6% (active)
10 | O=C(O)c1ccc(-n2cc(CNc3cc(F)c(F)c(F)c3)c(-c3ccc(F)cc3)n2)cc1 | 96.3%
11 | COc1cc2nc(Cl)nc(Nc3cccc(C4=Nc5c(N)nc(N)nc5NC(c5ccc(Cl)cc5)C4)c3)c2cc1OC (stereo not given) | 62.6%
12 | CNC(=O)c1cc(N2CCc3cc(NC(=O)Nc4ccc(Cl)c(C(F)(F)F)c4)ccc32)ccn1 | 51.9%
13 | N=c1c2cc(-c3ccccc3)oc2ncn1/N=C/c1ccc(Br)cc1 | -7.71% (active)
14 | NC(N)=Nc1ccc(Oc2cccc(NC(N)=Nc3ccc(Br)c(C(F)(F)F)c3)c2)cc1 | 23.5%
15 | CN(Cc1ccccc1)S(=O)(=O)/N=C1\NC(=O)NC1=C(Cl)Cl | -81.7% (active)
16 | COc1ccc(S(=O)(=O)NCCCNc2nccc(-c3[nH]c(-c4ccccc4)nc3-c3ccc(Cl)c(O)c3)n2)cc1 | 71.8%
17 | O=C(CN1CCN(c2cc(=O)n(-c3ccccc3)c3ccccc23)CC1)Nc1nc(-c2ccc(Cl)cc2)cs1 | 67.1%
18 | CC(=O)c1nnn(-c2c(C(=O)n3nc(C)cc3C)sc(=S)n2-c2ccccc2)c1C | 115%

Row | Structure (SMILES) | growth
19 | O=C1[C@H]2Cc3c([nH]c4ccccc34)[C@@H](c3ccc(Br)cc3)N2C(=O)CN1C1CCN(CC2CCCCC2)CC1 | -90% (active)
20 | NS(=O)(=O)c1ccc(Nc2nc(Nc3ccccc3)nc3nnc(SCC(=O)NC4CCCCC4)n23)cc1 | 119%
21 | Cn1ccnc1C(=O)/C=C/C=C/c1ccc(C(=O)Nc2ccc(F)cc2)cc1 | 5.1% (active)
22 | O=C1[C@H]2Cc3c([nH]c4ccccc34)[C@@H](c3ccc(Cl)cc3)N2C(=O)CN1C1CCN(Cc2ccccc2)CC1 | 47.7%
23 | NC(N)=Nc1ccc(Oc2cccc(Nc3ccc(Br)c(C(F)(F)F)c3)c2)cn1 | -94.3% (active)
24 | CCn1c2ccccc2c2cc(-n3nncc3-c3ccccc3)ccc21 | 4.2% (active)
25 | CN1CCN(Cc2ccc(NC(=O)c3cncc(C#Cc4cnc5ccc(OCC(C)(C)O)nn45)c3)cc2C(F)(F)F)CC1 | -56.5% (active)
26 | Cc1ccc(-n2c(/C=C3\C(=O)Nc4ccccc43)ccc2CO)cc1 | 65.4%
27 | Cc1c(F)cc(C(N)=O)cc1NCC(=O)Nc1ccc([N+](=O)[O-])cc1 | 96.7%
28 | CCOC(=O)c1c(N)c(C#N)cn1-c1cc(OC)c(OC)c(OC)c1 | 119%
29 | O=c1[nH]c(Sc2sc3ccc(Cl)cc3c2CBr)nc(=S)[nH]1 | 56%
30 | CC(=O)c1ccc(Nc2nc(SCC(C)C)nc(-c3ccccc3)c2C#N)cc1 | 122%
31 | CS(=O)(=O)c1ncc(-c2ccccc2)cn1 | 90.7%
32 | CNC(=O)c1c(NC(=O)c2ccccc2C(F)(F)F)sc2c1CCC(=O)C2 | 11.2%
33 | NC(N)=Nc1ccc(Nc2cccc(Oc3ccc(Cl)c(C(F)(F)F)c3)c2)cn1 | -55% (active)
34 | CC(C)c1ccc(NCc2cn(-c3ccc(C(=O)O)cc3)nc2-c2cc(C(F)(F)F)cc(C(F)(F)F)c2)cc1 | 80.9%
35 | COc1cc2nc(Cl)nc(Nc3cccc(C4=Nc5c(N)nc(N)nc5NC(c5ccccc5)C4)c3)c2cc1OC (stereo not given) | 77.7%
